Compound activity (PubChem)
Most compounds without a hit are left out; they make up all but 15% or so of the library.
TDP1 cell CPT = growth inhibition of DT40 Tdp1-/-;hTDP1 cells with camptothecin (screen for TDP1 inhibitors); chicken DT40 Tdp1-/-;hTDP1 cells + 20 nM CPT, ATP luminescence, 48 h; Potency, µM (top dose mostly 46.2 µM), hits mostly inhibitors; 420,000 compounds, 12% hits; AID 686979; also: nearly all actives have a fitted effect of over 55% in size
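Cell growth measured by CellTiter-Glo luminescence after a minimum 48 h, 37 C compound exposure with 20 nM CPT in Tdp1-knockout DT40 cells stably expressing hTDP1, seeded 400/well; qHTS titration format.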
RORg inh = ROR gamma (mouse) transcription inhibition; 310,000 compounds, 5.4% hits; Potency, µM (series often up to 53.6 µM), usual class: inhibitors; Drosophila S2 Gal4-RORgamma UAS-luciferase reporter, 20 h; also: nearly all actives have a fitted effect of over 60% in size
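Drosophila S2 cells stably expressing Gal4-DBD/mouse RORγ fusion under metallothionein promoter plus UAS-luciferase; compound 1 h, then 700 uM CuSO4 induction for 20 h at ambient temperature; inhibition read as reduced luminescence.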
ALOX12 inh = inhibitors of human 12S-lipoxygenase ALOX12 | Potency, µM (highest dose often 108 µM), most hits filed as inhibitors | purified 12hLO, xylenol orange hydroperoxide absorbance | P18054 | AID 1671190 | 580,000 compounds, 1.1% hits
Target sequence (P18054 whole entry, looked up): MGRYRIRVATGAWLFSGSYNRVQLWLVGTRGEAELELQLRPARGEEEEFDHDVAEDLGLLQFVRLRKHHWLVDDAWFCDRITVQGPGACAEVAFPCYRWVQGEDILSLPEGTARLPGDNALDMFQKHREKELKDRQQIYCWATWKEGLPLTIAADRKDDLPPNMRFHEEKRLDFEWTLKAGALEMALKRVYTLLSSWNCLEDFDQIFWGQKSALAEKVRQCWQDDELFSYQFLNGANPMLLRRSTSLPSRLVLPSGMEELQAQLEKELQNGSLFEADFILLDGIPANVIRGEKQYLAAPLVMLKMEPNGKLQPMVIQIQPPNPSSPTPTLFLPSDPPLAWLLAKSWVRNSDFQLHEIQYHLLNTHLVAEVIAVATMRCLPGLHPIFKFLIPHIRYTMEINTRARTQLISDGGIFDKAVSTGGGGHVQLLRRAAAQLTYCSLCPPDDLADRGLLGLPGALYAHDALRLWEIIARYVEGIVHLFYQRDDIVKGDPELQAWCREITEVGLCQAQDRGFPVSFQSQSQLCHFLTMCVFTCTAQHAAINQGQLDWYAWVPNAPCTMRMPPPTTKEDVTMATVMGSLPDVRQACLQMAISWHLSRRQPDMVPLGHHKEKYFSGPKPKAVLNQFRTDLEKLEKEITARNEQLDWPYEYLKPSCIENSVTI
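Purified human 12hLO (150 nM final) in 25 mM Hepes, 0.01% Triton X-100, pH 7.0 was preincubated 15 min at room temperature with compound. Then 40 uM arachidonic acid was added, 30 min. Hydroperoxide was read by Fe-XO absorbance ratio 573/405 nm.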
ELG1 DNA repair = inhibitors of ELG1-dependent DNA repair in HEK293T cells | HEK293T ELG1-luciferase reporter, luminescence, 16 h; DNA damage induced by 5-fluorouridine | 330,000 compounds, 2.3% hits | Potency, µM (titrated, usually from 46.1 µM), actives largely listed as inhibitors; also: nearly all actives have a fitted effect of over 55% in size
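Reporter activity after DNA damage by 5-fluorouridine is monitored. Compound-treated cells incubate 16 hr at 37 °C, then ONE-Glo is added for 30 min before luminescence reading.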
Gal4-VP16 FLuc = counter-screen for ROR gamma inhibitors: Gal4-VP16 reporter. Potency, µM (doses to about 53.6 µM), hits mostly inhibitors. AID 2546. 310,000 compounds, 3.5% hits. Drosophila S2 Gal4-VP16 UAS-luciferase, luminescence, 20 h;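 also: Gal4-VP16 expression switched on by copper sulfate through the metallothionein promoter; nearly all actives have a fitted effect of over 50% in size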
DT40 TDP1 no CPT = qHTS for Inhibitors of human tyrosyl-DNA phosphodiesterase 1 (TDP1): qHTS in cells in absence of CPT. DT40 Tdp1-/- hTDP1 cells, no CPT, ATP luminescence, 48 h. 420,000 compounds, 15% hits. Potency, µM (series often up to 46.2 µM), hits mostly inhibitors; also: nearly all actives have a fitted effect of over 55% in size
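Chicken DT40 Tdp1-/- cells stably complemented with human TDP1 were seeded at 400 cells/well with DMSO in place of 20 nM camptothecin. After compound pinning, cells grew at least 48 hr at 37 °C; viability read by CellTiter-Glo luminescence.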
Each line names hits and unclear results; the compound was inactive in the other large screens. Calls follow the shape of the dose curve; as a rule, active = well fitted curve in the direction sought with a large enough effect; inconclusive = small, poorly fitted or top-dose-only effect, or another doubt; inactive = no such curve, though single readings can be large; an effect the other way counts as inactive or inconclusive.

COCCCN1C(=O)C(=O)/C(=C(/O)c2ccc(C)cc2)C1c1ccccc1 (centres undefined)	ALOX12 inh 7.1µM
Cc1ccc(-n2nnnc2CNS(=O)(=O)c2ccccc2Cl)cc1	none (no result: TDP1 cell CPT, RORg inh, ELG1 DNA repair, Gal4-VP16 FLuc, DT40 TDP1 no CPT)
C=CCOc1ccc(/C(O)=C2\C(=O)C(=O)N(CCCOC)C2c2ccc(O)c(OC)c2)cc1 (centres undefined)	ALOX12 inh inconclusive
CCCCOc1ccc(C(=O)N/C(=C/C=C/c2ccccc2)C(=O)NC)cc1	TDP1 cell CPT 26µM, ELG1 DNA repair inconclusive
COc1ccc(-c2cn3c(n2)sc2cc(C(=O)NCc4cccs4)ccc23)cc1	TDP1 cell CPT 10µM, DT40 TDP1 no CPT 13µM (no result: RORg inh, ELG1 DNA repair, Gal4-VP16 FLuc)
Cc1cccc(Cn2c(NCC(C)O)nc3c2c(=O)n(C)c(=O)n3C)c1 (centres undefined)	TDP1 cell CPT 12µM, ELG1 DNA repair 15µM, Gal4-VP16 FLuc inconclusive, DT40 TDP1 no CPT 10µM
CCCC(=O)NC(=S)Nc1ccc(C(C)=O)cc1	RORg inh 16µM, ELG1 DNA repair inconclusive, Gal4-VP16 FLuc inconclusive
CC(C)(C)c1ccc(OCCCn2ccnc2)cc1	Gal4-VP16 FLuc 25µM, DT40 TDP1 no CPT inconclusive
CC(=O)N(C)c1ccc(NC(=S)Nc2cccc3ccccc23)cc1	TDP1 cell CPT 23µM, RORg inh inconclusive, ELG1 DNA repair inconclusive, Gal4-VP16 FLuc inconclusive, DT40 TDP1 no CPT inconclusive
COc1ccc(S(=O)(=O)Nc2ccc3c(c2)n(C)c(=O)n3C)cc1F	TDP1 cell CPT 23.1µM, RORg inh inconclusive, ELG1 DNA repair inconclusive, Gal4-VP16 FLuc inconclusive, DT40 TDP1 no CPT inconclusive
COC(=O)c1ccccc1COc1cccn2c(N(C)CC3CC3)c(C)nc12	TDP1 cell CPT inconclusive, DT40 TDP1 no CPT 18µM (no result: RORg inh, ELG1 DNA repair, Gal4-VP16 FLuc)
COc1ccc2cc(C(=O)C3CCCN(C(=O)c4csnn4)C3)ccc2c1 (centres undefined)	ELG1 DNA repair inconclusive, DT40 TDP1 no CPT inconclusive
CCOc1ccc(S(=O)(=O)N2CCOCC2)cc1NC(=O)C1CSC2(C)CCC(=O)N12 (centres undefined)	none (no result: RORg inh, Gal4-VP16 FLuc)
CN(C)c1ccc(C(CC(=O)c2ccccc2)C2CCCCC2=O)cc1 (centres undefined)	RORg inh inconclusive
COc1ccc(C(=O)CC(Nc2ccc([N+](=O)[O-])cc2)c2ccc(Cl)cc2)cc1 (centres undefined)	TDP1 cell CPT inconclusive, RORg inh inconclusive, ELG1 DNA repair 16µM, DT40 TDP1 no CPT 18µM
COc1ccc(F)cc1C(=O)C1CCCN(Cc2c[nH]c3ccccc23)C1 (centres undefined)	TDP1 cell CPT 4.11µM, DT40 TDP1 no CPT 4.61µM
Cc1ccc(-c2nc3cccc(C)c3nc2-c2ccc(C)cc2)cc1	none (no result: TDP1 cell CPT, RORg inh, ELG1 DNA repair, Gal4-VP16 FLuc, DT40 TDP1 no CPT)
CCOC(=O)NC(C(=O)NCCc1ccccc1)C(C)C (centres undefined)	none (no result: TDP1 cell CPT, RORg inh, ELG1 DNA repair, Gal4-VP16 FLuc, DT40 TDP1 no CPT)
Cc1cc2nn(-c3ccc(F)cc3)nc2cc1N	ELG1 DNA repair inconclusive
